Mtb betalactam = beta-lactam sensitization of Mtb H37Rv; inhibition, % at 25 µM; 330,000 compounds, 0.27% hits; M. tuberculosis H37Rv growth with meropenem, percent inhibition; call rule not given here;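 note: growth measured after seven days incubation then overnight dye step; 0% = bacteria only wells and 100% = bacteria with antibiotic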
GDH-TPI inh = GDH-TPI coupled enzyme inhibition counter-screen; 360,000 compounds, 1.2% hits; GDH-TPI coupled enzyme counterscreen, NADH absorbance; inhibition, % at 4.8 µM; in the data active = inhibition above about 30%;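 note: 0% = DMSO wells and 100% = wells lacking the enzyme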
RecA splice inh = inhibitors of M. tuberculosis RecA intein splicing | cell-free RecA intein splicing, fluorescence | inhibition, % (concentration not given with the values) | 290,000 compounds, 0.75% hits | AID 2221; in the data active = inhibition above about 30%;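 note: 0% = vehicle wells and 100% = reference inhibitor control wells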
Rv3671c protease = Rv3671c (M. tuberculosis) protease inhibition | inhibition, % at 5.96 µM | 320,000 compounds, 0.048% hits | P9WHR9; in the data active = inhibition above about 38%;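 note: extracellular domain of Rv3671c used as enzyme; 0% = enzyme with DMSO and 100% = no enzyme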
Target sequence (P9WHR9 whole entry, looked up, the tested form may be a part): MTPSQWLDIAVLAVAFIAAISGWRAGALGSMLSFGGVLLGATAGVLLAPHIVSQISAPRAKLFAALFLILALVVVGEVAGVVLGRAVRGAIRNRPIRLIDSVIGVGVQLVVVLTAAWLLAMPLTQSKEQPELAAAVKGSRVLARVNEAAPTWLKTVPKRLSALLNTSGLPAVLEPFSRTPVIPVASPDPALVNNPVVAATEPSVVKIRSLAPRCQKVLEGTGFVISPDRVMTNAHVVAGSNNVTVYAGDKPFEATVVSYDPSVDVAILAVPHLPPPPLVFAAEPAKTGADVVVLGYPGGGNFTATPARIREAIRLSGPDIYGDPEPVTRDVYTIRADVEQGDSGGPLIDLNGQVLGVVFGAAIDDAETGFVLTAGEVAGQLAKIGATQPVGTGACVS
Mtb FBA inh = inhibits M. tuberculosis FBA enzyme; P9WQA3; purified M. tuberculosis FBA, fluorescence read-out; inhibition, % at 1 µM; 360,000 compounds, 2.3% hits; in the data active = inhibition above about 27%;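 note: 0% = vehicle and 100% = reference inhibitor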
UGM FP inh = inhibitors of M. tuberculosis UDP-galactopyranose mutase; purified UGM, fluorescence polarization probe displacement; inhibition, % at 10 µM; 320,000 compounds, 0.06% hits; in the data active = inhibition above about 10%, passing the limit was not always enough
Active calls of the source: *; i = inactive; ? = inconclusive; / = no result shown; + = active, no number. The list is not random: actives were taken first. Their share in the collection is about 4%.

SMILES	Mtb betalactam	GDH-TPI inh	RecA splice inh	Rv3671c protease	Mtb FBA inh	UGM FP inh
CCOC(=O)c1ccc(CC(=O)c2ccc(O)cc2O)o1	-9	19	-6	-10	0	2
COC(=O)c1ccc(/C=N/NC(=S)NC(C)C)cc1	-4	48*	0	9	-3	2
COc1cccc(-n2c(SCC(=O)NC3CC3)nc3ccccc3c2=O)c1	/	6	/	/	-2	/
O=c1c2ccccc2nc2n1CCC2	-5	10	51*	7	-2	3
O=C(c1cccs1)c1no[n+]([O-])c1C(=O)c1cccs1	6	2	5	1	-2	11*
COCCCn1c(C(=O)Nc2ccc3c(c2)OCO3)cc2c(=O)n3ccccc3nc21	1	4	-53	-7	-2	2
COc1cccc(/C=C2\SC(N3CCCC(C)C3)=NC2=O)c1OC (stereo unspecified)	-7	33*	0	3	0	-1
CC1CCCCN1Cc1c(O)ccc2c(=O)c(-c3nc4ccccc4s3)coc12 (stereo unspecified)	-9	17	-6	5	0	-4
COC(=O)c1ccc(CC(=O)c2ccc(O)cc2O)o1	2	33*	-1	-3	-3	2
COc1ccc(C(=O)N/C(=C\c2ccccc2)C(=O)Nc2ccc(C(=O)O)cc2)cc1	6	7	-1	/	-2	-1
CCCCN(CCCC)Cc1cc(=O)oc2ccccc12	/	/	/	/	2	/
CS(=O)(=O)c1cccc(-c2nnc(NC(=O)CCS(=O)(=O)c3ccccc3)o2)c1	-4	2	3	-3	-1	2
COCCCNC(=O)C1CCN(S(=O)(=O)c2c(C)noc2/C=C\c2ccc(OC)cc2)CC1	?	39*	/	-8	-1	0
O=C1NC(c2ccccc2)=C(c2nc3ccccc3s2)C(c2ccccc2)N1 (stereo unspecified)	?	34*	30	-2	0	-1
Cn1c(-c2ccccc2)c(C(=O)CC#N)c2ccccc21	1	-2	-1	-1	3	-4
CCN(C(=O)CCN1C(=O)S/C(=C\c2ccccc2)C1=O)C1CCS(=O)(=O)C1 (stereo unspecified)	5	43*	3	6	-2	0
Cc1sc2nc(-c3ccncc3)[nH]c(=O)c2c1-c1ccccc1	12	/	2	-2	/	1
CN(C)CCCNC(=O)/C(=C\C=C\c1ccccc1)NC(=O)c1ccc([N+](=O)[O-])cc1	4	34*	3	3	-2	2
Cc1cccc(N2CCN(C(=O)c3[nH]c(C(F)(F)F)nc3-c3ccccc3)CC2)c1C	/	/	/	/	1	/
Nc1ccc2nc(CCCCCCc3nc4ccc(N)cc4[nH]3)[nH]c2c1	-2	5	7	8	7	2
Cc1ccccc1C(=O)Nc1ccc(C(=O)N/N=C/c2ccc(O)cc2)cc1	9	34*	0	-7	4	0
COc1ccc(NC(=O)N2CCOCC2)cc1	-4	0	1	-9	4	1
Cc1ccc(CNC(=O)C2CCN(S(=O)(=O)c3c(C)noc3/C=C/c3ccco3)CC2)cc1	-6	37*	1	-22	-4	-4
Cc1ccc(C(=O)OC(C)C(=O)NC(C)CCc2ccccc2)o1 (stereo unspecified)	-1	9	/	-9	0	0
CCN1CCN(C(=O)c2cc3c(s2)-c2c(C)cccc2OC3)CC1	-9	13	-58	4	+	2
SMILES	Mtb betalactam	GDH-TPI inh	RecA splice inh	Rv3671c protease	Mtb FBA inh	UGM FP inh
CCN(CC)CCOc1ccc(C=NNc2nc3c([nH]2)c(=O)n(C)c(=O)n3C)cc1	/	44*	/	/	0	/
CCOC(=O)c1[nH]c2cc(OC)c(OC)cc2c1NC(=O)c1ccc2c(c1)OCO2	3	5	-4	4	-1	4
COc1cc(/C=C2\SC(=O)N(c3ccc(O)cc3)C2=O)cc(OC)c1OC	0	48*	-1	-1	-3	0
Cc1cccc(S(=O)(=O)Nc2nc3ccccc3nc2NCC2CCCO2)c1 (stereo unspecified)	-6	33*	-1	16	4	1
N#Cc1nc(-c2ccccc2Cl)oc1NCc1ccco1	2	9	7	-21	9	3
COc1cc(C(=O)N/N=C/c2cn(Cc3cccc(F)c3)c3ccccc23)ccc1O	4	35*	0	/	4	1
c1ccc2nc3c(nc2c1)OCC1CCCCN31 (stereo unspecified)	3	18	-3	7	150*	0
Cc1nc2ccc(S(=O)(=O)Nc3ccc(-c4nc5cccnc5s4)cc3)cc2s1	-5	31	-1	-42	+	0
O=C(c1cnn2c(C(F)(F)F)cc(-c3cccs3)nc12)N1CCCC1	-2	8	-48	-6	7	4
COC(=O)C1=CNC=C(C(=O)OC)C1c1ccc(C(=O)OC)cc1	4	4	-52	-5	115*	0
CCC(=O)OCOc1ccc(/C=C2/CCC(CN(C)C)C2=O)cc1 (stereo unspecified)	/	32*	/	/	-2	/
Cc1ccc(F)c(S(=O)(=O)NC(=O)C2(C)CCN2C(=O)c2ccc(C3CCCCC3)cc2)c1 (stereo unspecified)	/	-3	/	/	2	/
N#C/C(=C/c1cn(-c2ccccc2)nc1-c1cccc(S(=O)(=O)N2CCOCC2)c1)C(=O)NCc1ccco1	6	3	-5	-8	3	0
COc1ccccc1CNC(=O)c1c(N)n(CCCN2CCOCC2)c2nc3ccccc3nc12	/	14	-83	/	82*	/
COCCCn1c(=N)c(C(=O)NCC2CCCO2)cc2c(=O)n3ccccc3nc21 (stereo unspecified)	-4	14	i	10	+	-1
CC1(CCC(=O)O)C(=O)CCC2C1CCC1(C)C2CCC1(C)O (stereo unspecified)	/	4	/	/	-2	/
C=CCN(CC=C)S(=O)(=O)c1ccc(NC(=S)NC(=O)/C=C/c2ccccc2)cc1	-4	31*	-1	-10	2	0
Cc1ccc(NC(=O)CN2C(=O)S/C(=C\c3ccc(OCC(=O)O)c(Br)c3)C2=O)cc1	-2	-2	6	5	0	1
COCCCNC(=S)N(CCCO)Cc1cc2cc3c(cc2[nH]c1=O)OCCO3	1	24	0	-6	16	2
S=c1nc(-c2ccccc2)n(CCCn2ccnc2)c2c1CCCC2	2	41*	1	1	1	3
Cc1ccccc1CN(C)Cc1cc(=O)oc2c(C)c(C)ccc12	2	3	15	2	0	-1
CCn1cc(/C=C(\NC(=O)c2cc(OC)c(OC)c(OC)c2)C(=O)NCCCN2CCOCC2)c2ccccc21	5	14	2	-6	-11	2
c1ccc2nc3c(nc2c1)c1ccccc1n3CCN1CCOCC1	?	15	1	2	-1	0
O=C(O)c1cccc(OS(=O)(=O)c2cc(Br)ccc2Br)c1	-4	0	/	7	1	-1

Screening results deposited in PubChem by several laboratories.
